# Assay results: paper PMC11062922 (Nature Chemical Biology, 2023)
# Experiments:
# Set-up in all cases: species or system human, MV4-11 + K-562 + COLO205 + SK-N-BE2 + OVCAR-8
# CDK16 = conditions: read-out: apparent Kd; compound concentrations:100 nM and 1000 nM (sheet 'Samples'); n = 1
# CDK2 = conditions: read-out: apparent Kd; compound concentrations:100 nM and 1000 nM (sheet 'Samples'); n = 1
# CDKL5 = conditions: read-out: apparent Kd; compound concentrations:100 nM and 1000 nM (sheet 'Samples'); n = 1
# CLK4 = conditions: read-out: apparent Kd; compound concentrations:100 nM and 1000 nM (sheet 'Samples'); n = 1
# CSNK2A1;CSNK2A3 = conditions: read-out: apparent Kd; compound concentrations:100 nM and 1000 nM (sheet 'Samples'); n = 1
# CSNK2A2 = conditions: read-out: apparent Kd; compound concentrations:100 nM and 1000 nM (sheet 'Samples'); n = 1
# TGFBR2 = conditions: read-out: apparent Kd; compound concentrations:100 nM and 1000 nM (sheet 'Samples'); n = 1
# CDC42 = conditions: read-out: apparent Kd; compound concentrations:100 nM and 1000 nM (sheet 'Samples'); n = 1
# DJA1 = system: T1, DJA1; conditions: read-out: apparent Kd; compound concentrations:100 nM and 1000 nM (sheet 'Samples'); n = 1
# T1 construct: gene DNAJA1
# PRKCQ = conditions: read-out: apparent Kd; compound concentrations:100 nM and 1000 nM (sheet 'Samples'); n = 1
# CDK17 = conditions: read-out: apparent Kd; compound concentrations:100 nM and 1000 nM (sheet 'Samples'); n = 1
# CDK1 = conditions: read-out: apparent Kd; compound concentrations:100 nM and 1000 nM (sheet 'Samples'); n = 1
# CDK4 = conditions: read-out: apparent Kd; compound concentrations:100 nM and 1000 nM (sheet 'Samples'); n = 1
# CDK5 = conditions: read-out: apparent Kd; compound concentrations:100 nM and 1000 nM (sheet 'Samples'); n = 1
# CDK6 = conditions: read-out: apparent Kd; compound concentrations:100 nM and 1000 nM (sheet 'Samples'); n = 1
# CDK7 = conditions: read-out: apparent Kd; compound concentrations:100 nM and 1000 nM (sheet 'Samples'); n = 1
# CDK9 = conditions: read-out: apparent Kd; compound concentrations:100 nM and 1000 nM (sheet 'Samples'); n = 1
# ICK = conditions: read-out: apparent Kd; compound concentrations:100 nM and 1000 nM (sheet 'Samples'); n = 1
# NNT = conditions: read-out: apparent Kd; compound concentrations:100 nM and 1000 nM (sheet 'Samples'); n = 1
# PSMC4 = conditions: read-out: apparent Kd; compound concentrations:100 nM and 1000 nM (sheet 'Samples'); n = 1
# SLK = conditions: read-out: apparent Kd; compound concentrations:100 nM and 1000 nM (sheet 'Samples'); n = 1
# CDK12 = conditions: read-out: apparent Kd; compound concentrations: 100 nM and 1000 nM (sheet 'Samples'), CATDS: 0.16242687072241299; n = 1
# CDK13 = conditions: read-out: apparent Kd; compound concentrations: 100 nM and 1000 nM (sheet 'Samples'), CATDS: 0.16446533875215399; n = 1
# MAPK10 = conditions: read-out: apparent Kd; compound concentrations: 100 nM and 1000 nM (sheet 'Samples'), CATDS: 0.33495043269217101; n = 1
# MAPK8 = conditions: read-out: apparent Kd; compound concentrations: 100 nM and 1000 nM (sheet 'Samples'), CATDS: 0.17846593111563799; n = 1
# MAPK9 = conditions: read-out: apparent Kd; compound concentrations: 100 nM and 1000 nM (sheet 'Samples'), CATDS: 0.23956411042419101; n = 1
# FLT3 = conditions: read-out: apparent Kd; compound concentrations:100 nM and 1000 nM (sheet 'Samples'); n = 1
# GSK3A = conditions: read-out: apparent Kd; compound concentrations:100 nM and 1000 nM (sheet 'Samples'); n = 1
# LIMK2 = conditions: read-out: apparent Kd; compound concentrations:100 nM and 1000 nM (sheet 'Samples'); n = 1
# GSK3B = conditions: read-out: apparent Kd; compound concentrations:100 nM and 1000 nM (sheet 'Samples'); n = 1
smiles,measurement,setting,value
CC(C)COC(=O)c1ccc2c(c1)/C(=C/Nc1ccc(S(N)(=O)=O)cc1)C(=O)N2 [GW416981X],potency estimated from few doses,CDK16,0.964 µM
same,potency estimated from few doses,CDK2,0.587 µM
same,potency estimated from few doses,CDKL5,1.29 µM
same,potency estimated from few doses,CLK4,1.48 µM
same,potency estimated from few doses,CSNK2A1;CSNK2A3,0.477 µM
same,potency estimated from few doses,CSNK2A2,0.246 µM
same,potency estimated from few doses,TGFBR2,1.86 µM
CNc1nc(-c2ccc3c(N)n[nH]c3c2)cc(N2C[C@@H](C(=O)Nc3ccccc3)CC[C@H]2C)n1 [GSK2298859A],potency estimated from few doses,CDC42,2.14 µM
same,potency estimated from few doses,DJA1,0.88 µM
same,potency estimated from few doses,PRKCQ,1.8 µM
COc1cccc(F)c1C(=O)c1cnc(NC2CCN(S(C)(=O)=O)CC2)nc1N [RO4602005-000],potency estimated from few doses,CDK16,0.00938 µM
same,potency estimated from few doses,CDK17,0.0732 µM
same,potency estimated from few doses,CDK1,0.228 µM
same,potency estimated from few doses,CDK2,0.0377 µM
same,potency estimated from few doses,CDK4,1.45 µM
same,potency estimated from few doses,CDK5,0.234 µM
same,potency estimated from few doses,CDK6,1.75 µM
same,potency estimated from few doses,CDK7,0.812 µM
same,potency estimated from few doses,CDK9,0.206 µM
same,potency estimated from few doses,ICK,0.146 µM
same,potency estimated from few doses,NNT,1.69 µM
same,potency estimated from few doses,PSMC4,1.4 µM
same,potency estimated from few doses,SLK,0.845 µM
CN(C)C/C=C/C(=O)Nc1ccc(C(=O)N2CCC[C@@H](Nc3ncc(Cl)c(-c4c[nH]c5ccccc45)n3)C2)cc1 [THZ531],potency estimated from few doses,CDK12,1.8 µM
same,potency estimated from few doses,CDK13,1.74 µM
same,potency estimated from few doses,MAPK10,0.434 µM
same,potency estimated from few doses,MAPK8,1.41 µM
same,potency estimated from few doses,MAPK9,0.76 µM
CC(=O)Nc1n[nH]c2ncc(-c3ccccc3)cc12 [SB-548492],potency estimated from few doses,CDC42,1.85 µM
same,potency estimated from few doses,FLT3,1.04 µM
same,potency estimated from few doses,GSK3A,0.748 µM
same,potency estimated from few doses,LIMK2,1.15 µM
CN(C)CCCC(=O)Nc1n[nH]c2nnc(-c3ccccc3)cc12.Cl [SB-627772-A],potency estimated from few doses,CDK16,1.84 µM
same,potency estimated from few doses,CDKL5,0.0046 µM
same,potency estimated from few doses,GSK3A,0.00615 µM
same,potency estimated from few doses,GSK3B,0.0171 µM
